From PubChem
This is a sample that favours compounds with a hit; in the whole collection about 3.4% have one here.
esBAF inh = blocks esBAF chromatin remodeling in mouse ES cells; hit rate 2% among 350,000; Bmi1-luciferase knock-in reporter, 24 h; 100% = twice the neutral-well signal; reporter increase, % at 12.5 µM; in the data active means activation above about 40%;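 further: 0% = median of the plate's neutral control wells and 100% = double that signal; a rise in the Bmi1 reporter signal indicates esBAF inhibition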
Vif imaging = blocks HIV Vif function; inhibition, % at 7.49 µM; hit rate 0.35% among 340,000; AID 602346; HEK293T cells, Vif self-association by quenched fluorescence, imaging, 24 h; in the data active means inhibition above about 50%, passing the limit was not always enough
HSF1 inh = HSF1 inhibition; activity change, negative = inhibition, % at 7.5 µM (by protocol); hit rate 0.77% among 300,000; NIH3T3-HGL HSE-luciferase, MG132-induced, luminescence 8 h; stronger effect = lower value;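 active means more than half of replicate wells show activity change below -50%, luminescence cut by over half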;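 further: luciferase reports HSF-1 transcriptional activity via heat shock element; 0% = median of DMSO wells and -100% = zero luminescence signal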
HSF1 activator = increases HSF-1 driven luciferase reporter signal. NIH3T3-HGL HSF-1 luciferase reporter, MG132, 8 h; 100% = twice DMSO control signal. hit rate 1.7% among 300,000. AID 504408. activation, % at 9 µM;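 active means mean replicate activation of at least 50% with a set share of replicates each reaching 50%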;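 further: 0% = median of the neutral control wells and 100% = twice that signal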
* = called active by the depositor; . = no result given.

SMILES	esBAF inh	Vif imaging	HSF1 inh	HSF1 activator
O=C(c1ccccc1)C1NC1c1ccccc1 (configuration not stated)	49*	11	8	11
COC(=O)[C@@H]1[C@@H](CO)[C@@H]2Cn3c(ccc(-c4ccccc4F)c3=O)[C@H]1N2Cc1cccnc1	-2	.	.	.
CN1CC(C(=O)c2ccccc2)C(C(=O)c2ccccc2)C1 (configuration not stated)	57*	-2	.	.
COC(=O)[C@H]1[C@H](CO)[C@H]2Cn3c(ccc(-c4ccccc4F)c3=O)[C@@H]1N2Cc1cccnc1	-3	.	.	.
COc1cccc(OCc2cc(C(=O)N3C[C@H]4C[C@@H](C3)c3cccc(=O)n3C4)no2)c1	73*	7	43	73*
Cc1ccccc1S(=O)(=O)N1[C@@H]2Cn3c(ccc(-c4cccnc4)c3=O)[C@H]1[C@@H](C(=O)O)[C@@H]2CO	-3	.	.	.
O=c1[nH]c(O)c(N=Nc2ccc3c(c2)OCCO3)c(=O)[nH]1	.	3	-62*	-67
O=c1[nH]c(=S)[nH]c(O)c1N=Nc1ccc2c(c1)OCCO2	7	-4	46	73*
O=C(O)[C@@H]1[C@@H](CO)[C@@H]2Cn3c(ccc(-c4ccc(F)cc4)c3=O)[C@H]1N2CC1CCCCC1	-4	.	.	.
O=c1[nH]c(=S)[nH]c(O)c1N=Nc1ccc2c(c1)OCO2	.	4	-4	-8
COC(=O)[C@@H]1[C@@H](CO)[C@@H]2Cn3c(cccc3=O)[C@@H]2N1CC1CC1	0	.	.	.
C=C1C(=O)OC2CC3(C)OC3CCC(C)=CC(OC(C)=O)C12 (configuration not stated)	.	13	.	.
COc1ccc2c(c1)/C(=C/c1cnc[nH]1)C(=O)N2	52*	-1	32	32
C[C@H]1CN([C@@H](C)CO)C(=O)CCCn2cc(nn2)CO[C@H]1CN(C)C(=O)Oc1ccc2ccccc2c1	9	.	.	.
COc1cccc(N=Nc2c(O)[nH]c(=S)[nH]c2=O)c1	1	-1	53	103*
CN1CCc2cc(O)cc3c2[C@H]1Cc1ccc(O)c(O)c1-3	-6	-1	74	78*
COC(=O)[C@H]1[C@H](CO)[C@H]2Cn3c(ccc(C4=CCCCC4)c3=O)[C@@H]1N2CC1CCCC1	0	.	.	.
C/C=C/c1ccc([C@@H]2[C@@H](CO)N3CCCCN(C(=O)Cc4ccncc4)C[C@@H]23)cc1	8	.	.	.
Cc1ccccc1-n1c(O)c(C=Nc2ccc(N(C)C)cc2)c(=O)[nH]c1=O	16	-10	21	64*
COc1ccc(C#Cc2ccc([C@@H]3[C@H](CO)N4CCCCN(C(=O)Cc5ccccc5)C[C@@H]34)cc2)cc1	1	.	.	.
CCCNC(=O)N1[C@@H]2c3ccc(-c4ccccc4OC)c(=O)n3C[C@H]1[C@H](CO)[C@H]2C(=O)OC	-4	.	.	.
O=C1NC2C(=CC(O)C(O)C2O)c2cc3c(c(O)c21)OCO3 (configuration not stated)	.	-3	.	.
Cc1ccc(N2C(=O)NC(=O)/C(=C/c3cnn(-c4ccc(C)cc4)c3)C2=O)cc1	.	-5	-70*	-75
Cc1cccc(N=Cc2c(O)n(-c3ccccc3C)c(=O)[nH]c2=O)c1	-4	6	.	.
COc1ccc(N=Nc2c(O)[nH]c(=S)[nH]c2=O)cc1	.	1	-13	9
SMILES	esBAF inh	Vif imaging	HSF1 inh	HSF1 activator
COc1ccc(C2=CC(c3ccc(OC)c(OC)c3)c3c(c4ccccc4oc3=O)O2)cc1OC (configuration not stated)	8	-5	-56*	-64
O=c1[nH]c(=O)n(Cc2ccccc2)c(O)c1C=NCCN1CCNCC1	-7	2	-85*	-89
CC(=O)c1cc(C(C)=O)c(C)[n+](C)c1C	-4	91*	-14	3
O=C1NC2C(O)C(O)C(O)C(O)C2c2cc3c(c(O)c21)OCO3 (configuration not stated)	.	-31	89*	89*
CCCN1CCc2cc(O)cc3c2[C@H]1Cc1ccc(O)c(O)c1-3	2	-2	39	24
COC(=O)[C@H]1[C@H](CO)[C@H]2Cn3c(ccc(-c4cccc(F)c4)c3=O)[C@@H]1N2Cc1ccncc1	6	.	.	.
O=C1/C(=C/c2ccccc2)C[C@@]2(O)[C@H]3Cc4ccc(O)c5c4[C@@]2(CCN3CC2CC2)C1O5 (some centres not stated)	54*	-11	.	.
Oc1ccc2c3c1OC1c4[nH]c5ccccc5c4C[C@@]4(O)C(C2)N(CC2CC2)CC[C@]314 (some centres not stated)	4	-1	.	.
CC(=O)c1ccc2c(c1)OCO2	1	3	2	11
O=C1Nc2ccccc2/C1=C/c1cnc[nH]1	17	4	38	66*
